# Measured values from PubChem BioAssay.
# The source made the active and inactive calls.
# Key:
# [1] = system: PRMT1 (protein arginine N-methyltransferase 1); experiment: small molecules binding arginine methyltransferase PRMT1 – biochemical, small-molecule microarray, 635 nm fluorescence, primary screen (AID 1088); conditions: higher = more signal;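 note: binding of Prmt1 protein to compounds spotted on small-molecule microarray slides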
# [2] = growth effects on S. cerevisiae YJM789 – YJM789 clinical isolate, OD600, 24 h, basal, primary screen (AID 1089); conditions: higher = more signal, called active from +8 up or from −8 down;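 note: growth of clinical yeast isolate S. cerevisiae YJM 789 seeded 1000 cells per well; test concentration not given here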
# [3] = S. pombe growth modifiers, basal conditions – strain 972, OD600, 24 h, no modulator, primary screen (AID 1090);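 note: basal condition with compound alone and no growth modifier present; test concentration not given here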; conditions: S. pombe 972 growth, higher = more signal, called active from +8 up or from −8 down
# [4] = budding yeast growth modifiers under rapamycin – strain BY4716, OD600, 96 h, primary screen (AID 1091); note: test concentration not given here; conditions: S. cerevisiae BY4716 + rapamycin, higher = more signal, called active from +8 up or from −8 down
# [5] = molecular target: Torsin-1A-interacting protein 2 (Homo sapiens) (UniProt Q8NFQ8); experiment: small molecules binding lysate-expressed LULL1 – cell lysate, human LULL1 lysate, 635/667 nm fluorescence, primary screen (AID 1092); conditions: small-molecule microarray, hLULL1 lysate binding, 635 nm fluorescence; higher = more signal;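 note: probe is lysate of COS7 cells overexpressing human LULL1; score merges per-feature 667 nm fluorescence with signal-to-noise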
# Chain of Torsin-1A-interacting protein 2 (Homo sapiens) (Q8NFQ8 whole entry, looked up): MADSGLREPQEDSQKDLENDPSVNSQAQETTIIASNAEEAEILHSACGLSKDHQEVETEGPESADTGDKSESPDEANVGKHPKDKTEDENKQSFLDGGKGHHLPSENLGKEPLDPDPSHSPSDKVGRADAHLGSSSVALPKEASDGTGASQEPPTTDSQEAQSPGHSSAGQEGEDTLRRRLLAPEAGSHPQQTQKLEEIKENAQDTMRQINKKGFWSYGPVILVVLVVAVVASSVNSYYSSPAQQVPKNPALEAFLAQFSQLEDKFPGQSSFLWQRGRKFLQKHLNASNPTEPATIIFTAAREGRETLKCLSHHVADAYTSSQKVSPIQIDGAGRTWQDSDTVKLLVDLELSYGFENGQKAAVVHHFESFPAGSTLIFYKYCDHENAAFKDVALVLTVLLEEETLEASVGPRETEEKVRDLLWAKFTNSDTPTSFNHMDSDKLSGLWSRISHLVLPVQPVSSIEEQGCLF
# [6] = optical density change of DRC41 E. coli – strain DRC41, OD650, 24 h, E. coli filamentation project, primary screen (AID 1093);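 note: MC1000 strain lacking acrAB efflux and sulA so SOS filamentation is blocked; test concentration not given here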; conditions: E. coli DRC41 growth, higher = more signal, called active from +8 up or from −8 down
# [7] = probe aLefty2 binding to arrayed compounds – biochemical, biotinylated probe, 635/667 nm fluorescence, primary screen (AID 1094); conditions: small-molecule microarray, higher = more signal;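 note: score merges spot fluorescence near 667 nm with spot signal-to-noise ratio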
# [8] = system: Noggin (protein binding on small-molecule microarray); experiment: small molecules binding Noggin protein – biochemical, 635/667 nm fluorescence, primary screen (AID 1095); conditions: 635 nm fluorescence, higher = more signal;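 note: score merges 667 nm feature fluorescence with signal to noise over triplicate slides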
# [9] = molecular target: Neurogenic locus notch homolog protein 3 (Homo sapiens) (UniProt Q9UM47); experiment: small molecules binding NOTCH3 protein – biochemical, 635/667 nm fluorescence, primary screen (AID 1096); conditions: small-molecule microarray, 635 nm fluorescence, higher = more signal
# Chain of Neurogenic locus notch homolog protein 3 (Homo sapiens) (Q9UM47 whole entry, looked up): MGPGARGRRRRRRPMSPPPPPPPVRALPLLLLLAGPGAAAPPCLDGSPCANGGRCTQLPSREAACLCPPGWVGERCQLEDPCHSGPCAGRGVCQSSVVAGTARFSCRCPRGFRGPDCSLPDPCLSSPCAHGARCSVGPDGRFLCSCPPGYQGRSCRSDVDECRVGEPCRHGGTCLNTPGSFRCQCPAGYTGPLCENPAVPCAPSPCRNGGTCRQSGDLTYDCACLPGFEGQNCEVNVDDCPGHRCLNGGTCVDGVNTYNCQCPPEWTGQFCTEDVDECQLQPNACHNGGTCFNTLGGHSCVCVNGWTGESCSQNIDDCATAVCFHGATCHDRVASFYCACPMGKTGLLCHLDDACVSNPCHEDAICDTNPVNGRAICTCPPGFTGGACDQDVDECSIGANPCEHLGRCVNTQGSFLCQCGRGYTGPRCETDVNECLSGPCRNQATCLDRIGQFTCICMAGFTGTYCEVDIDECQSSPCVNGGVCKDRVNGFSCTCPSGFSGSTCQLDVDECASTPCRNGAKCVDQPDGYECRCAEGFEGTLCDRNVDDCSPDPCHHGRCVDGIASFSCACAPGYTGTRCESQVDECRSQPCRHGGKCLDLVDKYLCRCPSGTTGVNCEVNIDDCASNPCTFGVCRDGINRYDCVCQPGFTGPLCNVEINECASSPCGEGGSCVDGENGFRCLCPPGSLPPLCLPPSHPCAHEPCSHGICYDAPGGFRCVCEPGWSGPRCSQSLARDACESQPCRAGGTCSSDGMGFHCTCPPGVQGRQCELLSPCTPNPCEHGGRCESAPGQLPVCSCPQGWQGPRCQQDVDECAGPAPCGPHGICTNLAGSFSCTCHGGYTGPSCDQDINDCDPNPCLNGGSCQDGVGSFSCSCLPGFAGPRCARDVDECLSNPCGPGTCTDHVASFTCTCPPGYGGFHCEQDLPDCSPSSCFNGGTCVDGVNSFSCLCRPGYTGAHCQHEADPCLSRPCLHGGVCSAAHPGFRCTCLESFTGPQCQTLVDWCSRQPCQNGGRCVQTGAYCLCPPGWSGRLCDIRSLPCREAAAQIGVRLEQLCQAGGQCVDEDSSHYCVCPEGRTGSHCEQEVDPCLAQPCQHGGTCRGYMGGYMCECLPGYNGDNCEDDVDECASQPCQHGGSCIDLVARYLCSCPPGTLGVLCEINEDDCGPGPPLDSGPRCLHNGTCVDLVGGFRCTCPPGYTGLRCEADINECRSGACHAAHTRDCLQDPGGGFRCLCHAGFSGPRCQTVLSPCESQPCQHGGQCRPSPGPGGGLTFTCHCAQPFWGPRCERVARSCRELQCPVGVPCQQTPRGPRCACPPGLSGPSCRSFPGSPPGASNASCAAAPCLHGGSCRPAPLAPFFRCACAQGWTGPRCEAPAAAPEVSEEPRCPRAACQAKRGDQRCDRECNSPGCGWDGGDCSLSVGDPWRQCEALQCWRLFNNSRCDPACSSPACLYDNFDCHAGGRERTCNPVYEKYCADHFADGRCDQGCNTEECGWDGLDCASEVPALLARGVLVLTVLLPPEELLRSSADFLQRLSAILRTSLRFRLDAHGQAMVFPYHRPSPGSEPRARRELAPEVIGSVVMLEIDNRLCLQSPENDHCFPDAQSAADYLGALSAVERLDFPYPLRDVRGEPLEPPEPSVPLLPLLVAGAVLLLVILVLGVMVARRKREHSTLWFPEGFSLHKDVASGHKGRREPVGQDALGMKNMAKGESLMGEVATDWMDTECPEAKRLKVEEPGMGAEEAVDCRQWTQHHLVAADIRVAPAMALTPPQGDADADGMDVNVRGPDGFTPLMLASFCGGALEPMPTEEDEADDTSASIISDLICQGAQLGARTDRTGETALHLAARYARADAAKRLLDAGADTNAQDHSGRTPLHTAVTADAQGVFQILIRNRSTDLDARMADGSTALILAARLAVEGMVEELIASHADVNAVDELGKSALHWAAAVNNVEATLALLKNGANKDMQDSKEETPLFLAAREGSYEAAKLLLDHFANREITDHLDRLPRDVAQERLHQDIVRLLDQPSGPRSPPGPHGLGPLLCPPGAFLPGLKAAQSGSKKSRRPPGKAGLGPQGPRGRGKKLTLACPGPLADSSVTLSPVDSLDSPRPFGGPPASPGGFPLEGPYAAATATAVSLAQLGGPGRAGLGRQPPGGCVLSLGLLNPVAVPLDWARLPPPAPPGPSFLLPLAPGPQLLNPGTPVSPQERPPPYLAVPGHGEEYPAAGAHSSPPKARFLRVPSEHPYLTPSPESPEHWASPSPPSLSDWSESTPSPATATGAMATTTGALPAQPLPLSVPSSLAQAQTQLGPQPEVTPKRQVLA
# [10] = probe aEGFR binding to arrayed compounds – biochemical, biotinylated probe, 635/667 nm fluorescence, primary screen (AID 1097); conditions: small-molecule microarray, higher = more signal;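 note: probe is a biotinylated anti-EGFR antibody binding compounds printed on slides; score combines fluorescence near 667 nm and signal to noise of each spot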
# [11] = system: Plasmodium falciparum Sir2 (PF13_0152, Sir2A); experiment: Plasmodium falciparum Sir2A binding compounds – biochemical, small-molecule microarray, 635 nm fluorescence, primary screen (AID 1098); conditions: fluorescence 635 nm, higher = more signal;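 note: score merges spot fluorescence intensity with its signal-to-noise ratio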
# [12] = probe aDKK1 binding to arrayed compounds – biochemical, biotinylated probe, 635/667 nm fluorescence, primary screen (AID 1099); conditions: small-molecule microarray, higher = more signal;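 note: score merges 667nm spot fluorescence with signal to noise across triplicate slides; reference of the scale not given here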
# [13] = probe aCHRDL2 binding to arrayed compounds – biochemical, biotinylated probe, 635/667 nm fluorescence, primary screen (AID 1100); conditions: small-molecule microarray, higher = more signal
# [14] = change in splice reporter luminescence, either direction, cell-based, HEK293, spliceosome inhibition project, primary screen (AID 1101); conditions: HEK293 splicing luciferase reporter, 24 h, higher = more signal, called active from +8 up or from −8 down;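 note: HEK293 cells carrying a splicing-competent luciferase reporter gene; test concentration not given here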
# [15] = molecular target: Fibroblast growth factor 10 (Homo sapiens) (UniProt O15520); experiment: compounds binding fibroblast growth factor 10 – biochemical, small-molecule microarray, 635 nm fluorescence, primary screen (AID 1102); conditions: FGF10 binding, fluorescence 635 nm, higher = more signal
# Chain of Fibroblast growth factor 10 (Homo sapiens) (O15520 whole entry, looked up): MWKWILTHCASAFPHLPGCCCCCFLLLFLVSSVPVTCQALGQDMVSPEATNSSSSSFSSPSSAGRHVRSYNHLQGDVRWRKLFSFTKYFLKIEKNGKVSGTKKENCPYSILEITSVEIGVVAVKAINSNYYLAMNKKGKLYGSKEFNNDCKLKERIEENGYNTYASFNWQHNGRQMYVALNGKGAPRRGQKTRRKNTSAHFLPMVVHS
# [16] = system: glycogen synthase kinase-3 (GSK3A per assay name; protocol says GSK3B); experiment: compounds binding glycogen synthase kinase-3 – biochemical, small-molecule microarray, 635 nm fluorescence, GSK3A, primary screen (AID 1103); conditions: fluorescence 635 nm, higher = more signal; note: the record names both GSK3A and GSK3B
# [17] = molecular target: Epidermal growth factor receptor (Homo sapiens) (UniProt P00533); experiment: compounds binding epidermal growth factor receptor – biochemical, small-molecule microarray, 635 nm fluorescence, primary screen (AID 1104); conditions: EGFR binding, higher = more signal;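 note: score merges 667 nm emission intensity with spot signal to noise over triplicate slides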
# Chain of Epidermal growth factor receptor (Homo sapiens) (P00533 whole entry, looked up): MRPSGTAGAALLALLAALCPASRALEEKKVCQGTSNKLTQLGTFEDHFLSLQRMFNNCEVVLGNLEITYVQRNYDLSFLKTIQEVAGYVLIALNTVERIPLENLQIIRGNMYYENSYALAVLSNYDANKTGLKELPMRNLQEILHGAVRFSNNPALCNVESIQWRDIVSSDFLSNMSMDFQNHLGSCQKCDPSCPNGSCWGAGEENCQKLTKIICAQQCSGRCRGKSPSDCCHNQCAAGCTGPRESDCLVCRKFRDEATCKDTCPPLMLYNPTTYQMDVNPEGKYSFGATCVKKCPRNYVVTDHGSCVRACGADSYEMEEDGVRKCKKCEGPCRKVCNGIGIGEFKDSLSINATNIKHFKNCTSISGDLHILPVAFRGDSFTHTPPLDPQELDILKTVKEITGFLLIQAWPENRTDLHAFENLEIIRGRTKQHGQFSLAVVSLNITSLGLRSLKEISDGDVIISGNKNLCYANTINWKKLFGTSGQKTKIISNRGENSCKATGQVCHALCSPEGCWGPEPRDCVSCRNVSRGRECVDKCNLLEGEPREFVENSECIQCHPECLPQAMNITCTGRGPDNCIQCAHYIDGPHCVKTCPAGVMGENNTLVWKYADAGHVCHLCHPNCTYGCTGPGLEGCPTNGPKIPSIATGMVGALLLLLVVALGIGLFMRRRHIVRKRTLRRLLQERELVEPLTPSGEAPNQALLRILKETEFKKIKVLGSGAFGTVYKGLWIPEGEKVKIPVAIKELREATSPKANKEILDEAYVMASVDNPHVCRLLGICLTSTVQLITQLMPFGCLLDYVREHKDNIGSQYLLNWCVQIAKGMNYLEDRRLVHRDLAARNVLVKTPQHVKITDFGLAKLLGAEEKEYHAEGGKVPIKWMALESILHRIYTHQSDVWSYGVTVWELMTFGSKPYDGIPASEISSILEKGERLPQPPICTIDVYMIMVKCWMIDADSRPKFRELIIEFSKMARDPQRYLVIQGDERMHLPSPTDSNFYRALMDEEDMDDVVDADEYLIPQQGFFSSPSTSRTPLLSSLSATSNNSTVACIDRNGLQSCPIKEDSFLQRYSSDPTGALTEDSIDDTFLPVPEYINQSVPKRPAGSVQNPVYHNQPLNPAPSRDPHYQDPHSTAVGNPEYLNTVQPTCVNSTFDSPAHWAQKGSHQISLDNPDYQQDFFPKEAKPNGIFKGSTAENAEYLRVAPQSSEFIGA
# [18] = molecular target: Follistatin-related protein 3 (Homo sapiens) (UniProt O95633); experiment: compounds binding follistatin-related protein 3 – biochemical, small-molecule microarray, 635 nm fluorescence, primary screen (AID 1105); conditions: FSTL3 binding, higher = more signal;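 note: score merges emission near 667 nm and signal to noise per printed spot across three slides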
# Chain of Follistatin-related protein 3 (Homo sapiens) (O95633 whole entry, looked up): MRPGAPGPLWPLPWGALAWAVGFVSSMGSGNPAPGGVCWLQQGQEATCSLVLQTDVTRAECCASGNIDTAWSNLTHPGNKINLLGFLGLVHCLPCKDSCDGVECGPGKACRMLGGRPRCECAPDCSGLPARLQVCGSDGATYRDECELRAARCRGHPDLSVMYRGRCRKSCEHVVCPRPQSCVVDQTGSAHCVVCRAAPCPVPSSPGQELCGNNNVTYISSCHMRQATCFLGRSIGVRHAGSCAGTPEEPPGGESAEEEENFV
# [19] = molecular target: Dickkopf-related protein 1 (Homo sapiens) (UniProt O94907); experiment: small molecules binding DKK1 protein – biochemical, small-molecule microarray, 635 nm fluorescence scan, primary screen (AID 1106); conditions: higher = more signal;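 note: score merges emission near 667 nm with signal to noise over three replicate slides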
# Chain of Dickkopf-related protein 1 (Homo sapiens) (O94907 whole entry, looked up): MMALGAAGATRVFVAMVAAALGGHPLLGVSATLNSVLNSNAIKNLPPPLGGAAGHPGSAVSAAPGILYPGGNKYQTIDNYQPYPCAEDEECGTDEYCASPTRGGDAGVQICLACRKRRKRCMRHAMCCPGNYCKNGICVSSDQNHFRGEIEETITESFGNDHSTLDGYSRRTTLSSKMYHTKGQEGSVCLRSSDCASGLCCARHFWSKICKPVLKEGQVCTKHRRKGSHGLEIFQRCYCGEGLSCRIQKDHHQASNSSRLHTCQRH
# [20] = system: Inhibin beta A chain (activin A); experiment: small molecules binding activin A – biochemical, small-molecule microarray, 635 nm fluorescence scan, primary screen (AID 1107); conditions: INHBA, higher = more signal;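 note: mouse activin A protein probed at 4.33 µg/mL on printed slides; score merges bound-protein fluorescence near 667 nm with spot signal-to-noise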
Compound,composite z-score [1],z-score [2],z-score [3],z-score [4],composite z-score [5],z-score [6],composite z-score [7],composite z-score [8],composite z-score [9],composite z-score [10],composite z-score [11],composite z-score [12],composite z-score [13],z-score [14],composite z-score [15],composite z-score [16],composite z-score [17],composite z-score [18],composite z-score [19],composite z-score [20]
CCOC(=O)[C@H](Cc1ccccc1)NC(=O)CCC1CC(OC(=O)NCCc2ccc(F)cc2)CC2(CCCC(COC(=O)NCCOc3ccccc3)O2)O1 (stereo not given in full),1.53,-0.0952 (inactive),0.549 (inactive),0.0763 (inactive),2.18,0.384 (inactive),-0.0907,0.492,1.07,0.0009,0.87,-0.119,-0.442,-0.421 (inactive),0.979,1.28,0.597,1.31,1.05,-0.155
CC(CCC(=O)OC[C@H]1O[C@H](C#Cc2ccccc2)C=C[C@@H]1Oc1ccc(C)cc1)=NO[C@H](C)c1cn([C@@H]2COC[C@H]2O)nn1,0.535,-1.42 (inactive),-0.688 (inactive),-0.0188 (inactive),0.042,-0.342 (inactive),-0.128,0.375,-0.151,-0.137,0.261,-0.2,-0.383,-1.45 (inactive),0.162,-0.267,0.238,0.22,0.285,0.203
CC(C)C(=O)N[C@H]1CCCN1C(=O)C=Cc1ccccc1,0.876,0.624 (inactive),0.495 (inactive),1.02 (inactive),0.0445,0.267 (inactive),-0.0022,1.13,0.826,0.125,0.0571,-0.0477,-0.43,0.539 (inactive),1.07,0.823,0.43,0.722,0.634,0.0551
COc1ccc(O[C@H]2C=C[C@@H](C#Cc3ccccc3)O[C@@H]2CO)cc1,0.718,-0.315 (inactive),-20.4 (active),-0.731 (inactive),1.88,1.3 (inactive),-0.248,1.15,0.402,-0.125,0.544,-0.139,-0.253,1.45 (inactive),0.535,-0.139,0.316,-0.0229,0.377,1.08
C[C@H]1CC[C@@H](C(=O)O)N[C@@H]1c1cccc(N2CCCC2=O)c1,-0.344,0.31 (inactive),0.0026 (inactive),0.374 (inactive),0.283,0.816 (inactive),-0.0873,0.49,0.408,-0.123,0.0371,-0.154,-0.496,-0.00389 (inactive),0.184,0.631,0.376,0.285,0.153,0.292
C#CCCCON=C1C[C@@H](O)[C@@H](O)[C@@H]2[C@@H]3C(=O)N(C4CCCCC4)C(=O)[C@@H]3CC[C@@H]12,0.335,-1.83 (inactive),-1.61 (inactive),-1.07 (inactive),1.01,0.862 (inactive),-0.118,0.454,0.358,-0.0409,0.369,0.0266,-0.287,0.466 (inactive),0.743,-0.0432,0.336,0.556,0.692,0.265
CC(=O)OC[C@H]1O[C@H](CC=NO[C@@H](C)c2cn([C@H](CO)Cc3ccccc3)nn2)C=C[C@@H]1OC(C)=O,1.56,-0.283 (inactive),-0.359 (inactive),-0.346 (inactive),0.96,-0.477 (inactive),-0.0137,0.336,0.55,0.0035,0.775,0.101,-0.624,-1.54 (inactive),1.07,0.517,0.387,1.06,1.05,-0.383
CON=C(C)CCC(=O)OC[C@H]1O[C@H](C#Cc2ccccc2)C=C[C@@H]1Oc1ccc(C)cc1,1.06,1.42 (inactive),-14.2 (active),1.52 (inactive),0.756,0.149 (inactive),-0.143,0.351,0.326,-0.0363,0.699,0.0281,-0.22,0.825 (inactive),0.19,-0.252,0.252,0.407,0.572,0.719
CC(CCN1CCCc2nc(C)c(C)cc21)=NO[C@@H](C)c1cn([C@H](CO)Cc2ccccc2)nn1,0.279,0.72 (inactive),0.47 (inactive),0.672 (inactive),0.577,0.923 (inactive),-0.114,0.78,0.713,-0.0493,0.531,-0.264,-0.388,0.867 (inactive),0.817,0.471,0.666,0.698,0.928,1.19
C[C@@H]1CC[C@H]2C(=O)OC(CN3C(=O)c4ccccc4C3=O)CN2[C@H]1c1ccc(Br)cc1 (stereo not given in full),0.658,0.341 (inactive),0.35 (inactive),-0.338 (inactive),1.38,0.725 (inactive),-0.185,-0.263,0.361,-0.0703,0.532,-0.117,-0.0788,0.5 (inactive),0.398,-0.0067,0.13,-0.234,0.383,0.74
